# Experimental data from PubChem BioAssay (NCI).
# The panel holds about 83,000 compounds, 20% with a hit somewhere; the sample as a whole holds those more often.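 In brief: 96-well plates, 48 h treatment, single concentration, percent growth endpoint.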 Values without a mark were called inactive. Calls of active or inactive are those of the source. The calls were made as follows: active = growth percent below 10; inactive = the rest.
# Key:
# Assay in all cases: NCI-60 one-dose screen, 48 h (100 = growth as untreated, 0 = no growth, -100 = all killed)
# Settings in all cases: 10 µM unless noted
# [1] = test system: SR leukemia
# [2] = test system: OVCAR-8 ovarian
# [3] = test system: OVCAR-5 ovarian
# [4] = test system: OVCAR-4 ovarian
# [5] = test system: SK-OV-3 ovarian
# [6] = test system: IGROV1 ovarian
# [7] = test system: OVCAR-3 ovarian
# [8] = test system: HS 578T breast
# [9] = test system: NCI/ADR-RES ovarian
# [10] = test system: T-47D breast
# [11] = test system: BT-549 breast
# [12] = test system: MDA-MB-435 melanoma
# [13] = test system: SW-620 colon
# [14] = test system: MCF7 breast
# [15] = test system: HCT-116 colon
# [16] = test system: HCC-2998 colon
# [17] = test system: KM12 colon
# [18] = test system: RPMI-8226 leukemia
SMILES,growth [1],growth [2],growth [3],growth [4],growth [5],growth [6],growth [7],growth [8],growth [9],growth [10],growth [11],growth [12],growth [13],growth [14],growth [15],growth [16],growth [17],growth [18]
O=[N+]([O-])c1cccc(C2CC(c3ccccc3)=Nc3ccccc3S2)c1 (stereo not drawn),-40.3% (active),61.9%,109%,81.7%,97.7%,91.8%,88%,95.9%,98.3%,84.9%,78.5%,112%,25.6%,16.2%,47.9%,108%,35.7%,–
CNC(=S)N/N=C/CSC/C=N/NC(=S)NC,6.29% (active),–,89.8%,76.1%,80.5%,9.24% (active),32.3%,107%,97.9%,33.2%,96.8%,81.7%,64.5%,3.33% (active),63.3%,97.6%,75.9%,63.7%
CCN(CC)CC(O)c1cc(-c2ccc(Cl)cc2)nc2c(C)c(Cl)ccc12 (stereo not drawn),-79.5% (active),-82.7% (active),–,-26% (active),29.2%,-84.7% (active),-100% (active),-62.4% (active),-84.7% (active),-89.2% (active),-36.1% (active),-90% (active),-85.8% (active),-92% (active),-100% (active),-97.4% (active),-100% (active),-32.2% (active)
COc1cccc(/C=C2/C(=O)N(Cc3ccco3)SC2=S)c1OC,-0.493% (active),81.1%,–,102%,97.8%,104%,110%,109%,103%,81.2%,89.7%,84.6%,98.4%,47.3%,86.4%,108%,92.2%,74.2%
CCCCCCCCCCCCN1CCCC(C)C1 (stereo not drawn),-13.9% (active),–,88.2%,68%,88.3%,82.4%,93.3%,–,88.2%,74.6%,78.1%,95.9%,87.7%,68.6%,60.7%,86.9%,60.7%,64.1%
O=C1c2c[n+](Cc3ccccc3)ccc2-c2nc3ccccc3c3ccnc1c23,-8.84% (active),–,-11% (active),-38.7% (active),-13% (active),-46.1% (active),-66.8% (active),-18.8% (active),75.9%,-48.4% (active),-30.7% (active),-81.8% (active),–,-42.3% (active),-31.5% (active),-53% (active),2.73% (active),-25.2% (active)
Cn1c(=O)c2[nH]c(C(O)C(O)C(O)C(O)CO)nc2n(C)c1=O (stereo not drawn),105%,108%,–,116%,99.8%,106%,109%,–,100%,90.8%,108%,108%,102%,97.9%,106%,103%,101%,110%
Brc1cccc(-c2nc(-c3ccc4c(c3)OCCO4)co2)c1,37.7% [25 µM],71.8% [25 µM],–,81% [25 µM],69.7% [25 µM],62.1% [25 µM],32.7% [25 µM],65.4% [25 µM],28.5% [25 µM],46.6% [25 µM],68.7% [25 µM],-31.9% [25 µM] (active),23% [25 µM],37% [25 µM],31.8% [25 µM],92.1% [25 µM],38.5% [25 µM],58.1% [25 µM]
C=C1C(=O)O[C@H]2[C@H]1CC/C(Cn1cc(Cn3ccc4cc(Cl)ccc43)nn1)=C\CC[C@@]1(C)O[C@@H]21,-27% (active),-38.8% (active),69.5%,14.3%,85.9%,2.27% (active),-91.2% (active),52.1%,50.6%,-47.6% (active),22.8%,1.14% (active),-75.7% (active),-77.5% (active),-91.5% (active),39.1%,52%,–
COc1ccc(C2c3ccc4ccccc4c3Oc3ncnc(N)c32)cc1 (stereo not drawn),46%,92.8%,–,89%,62.1%,64.3%,88%,82.2%,74.7%,60.1%,88.3%,8.46% (active),76.8%,68.1%,92.9%,104%,72.4%,86%
CCCCCCNC(=O)Oc1ccc(/C(=C(\C)c2ccccc2)c2ccc(OCCN(CC)CC)cc2)cc1,1.65% (active),63.5%,–,64.4%,74.3%,59.2%,66.9%,36.4%,70.6%,35.5%,71.8%,45.6%,18.8%,16.1%,30.2%,60%,37.8%,22.1%
Cc1ccc(/C=C2\Oc3cc(OCC(=O)c4ccc(Cl)cc4)ccc3C2=O)cc1,94.7%,92.9%,–,119%,115%,57.1%,94.9%,95.4%,102%,97.9%,110%,104%,97.1%,119%,89.5%,92.6%,104%,248%
COc1c2ccccc2c(OC)c2[nH]c(=O)ccc12,22.2%,87%,75.4%,60.4%,92.6%,81.5%,59.2%,32.8%,57.6%,67.8%,26.7%,-67.2% (active),61.7%,42.2%,57.6%,81%,36.2%,–
O=C(O)C(O)C(O)C(=O)O.[NH-]C1CCCCC1[NH-].[Pt+2] (stereo not drawn),117%,–,108%,106%,105%,106%,107%,109%,107%,105%,108%,104%,95%,91.9%,95.1%,104%,96.4%,110%
CCOC(=O)Cc1cnn(C)c1NC(=O)c1ccc(Cl)cc1NC(C)=O,104%,99.8%,–,110%,102%,105%,108%,97%,106%,103%,93.2%,99.4%,105%,106%,101%,107%,102%,102%
CCN(CC)CC(C)Nc1ccc([N+](=O)[O-])c2sc3ccccc3c(=O)c12 (stereo not drawn),-32.3% (active),24.6%,53.9%,32.9%,33.8%,22.3%,36.6%,27.7%,34.7%,31.2%,60.4%,24.1%,19.1%,7.9% (active),24.5%,41.3%,29.2%,–
N#Cc1c(N)nc(N)nc1Nc1ccc(Br)cc1,102%,101%,115%,94.5%,108%,47%,97.6%,70.1%,104%,71.4%,86.2%,104%,105%,61.6%,137%,110%,93.9%,–
Nc1cc2ccncc2c2ccccc12,0.467% (active),57.6%,76.2%,82.4%,66.2%,58.7%,75.4%,116%,53.2%,82.3%,70.5%,59.8%,62.7%,51.5%,38.3%,83%,68.6%,–
